# Experimental data from the supplement of paper PMC8728848.
# This is one part of a sample in which the strongest signals are shown more often than they occur.
# B1: PLU (Photorhabdus luminiscence) (protein)
# chain: HHHHHHENLYFQSSIVFASIDPRSNPLQTSSQNYVDIPGLKLDVSKYSNSPCLTALITLNIPTPYASGNNFPGGNFAIVTDQGEQLAYGGFTYSSKIPENSGRMPFTLVARYSLASNVSTIKAQWSNIRGSTVHIDSYASISAVIQCNQLV
# Experiments:
# Test in all cases: glycan array binding signal (z-score within array); higher = stronger binding
# Conditions in all cases: glycan notation: IUPAC condensed, linker removed
# [1] = target: Fuc(a1-2)Gal(b1-3)GalNAc(b1-3)Gal(a1-4)Gal(b1-4)Glc
# How it was run: (§1)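 Glycan array data came from 3228 arrays in the Consortium for Functional Glycomics database, and only arrays with an available protein sequence were kept. Glycan names were put into IUPAC-condensed notation, and columns mapping to the same glycan were averaged. The binding signal is a within-array Z-score, averaged across arrays of one protein sequence run at different concentrations or buffers and across linkers. A negative Z-score can be read as non-binding.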
# [2] = target: Fuc(a1-2)Gal(b1-3)[Fuc(a1-4)]GlcNAc
# How it was run: as §1
# [3] = target: Fuc(a1-2)Gal(b1-4)[Fuc(a1-3)]GlcNAc
# How it was run: as §1
# [4] = target: Fuc(a1-2)Gal(b1-4)[Fuc(a1-3)]GlcNAc(b1-2)Man(a1-3)[Fuc(a1-2)Gal(b1-4)[Fuc(a1-3)]GlcNAc(b1-2)Man(a1-6)]Man(b1-4)GlcNAc(b1-4)[Fuc(a1-6)]GlcNAc
# How it was run: as §1
# [5] = target: Fuc(a1-2)Gal(b1-4)[Fuc(a1-3)]GlcNAc(b1-3)Gal(b1-4)[Fuc(a1-3)]GlcNAc
# How it was run: as §1
# [6] = target: Fuc(a1-2)Gal(b1-4)[Fuc(a1-3)]GlcNAc(b1-3)Gal(b1-4)[Fuc(a1-3)]GlcNAc(b1-3)Gal(b1-4)[Fuc(a1-3)]GlcNAc
# How it was run: as §1
# [7] = target: Fuc(a1-2)[Gal(a1-3)]Gal(b1-3)GlcNAc
# How it was run: as §1
# [8] = target: Fuc(a1-2)[Gal(a1-3)]Gal(b1-4)Glc
# How it was run: as §1
# [9] = target: Fuc(a1-2)[Gal(a1-3)]Gal(b1-4)GlcNAc
# How it was run: as §1
# [10] = target: Fuc(a1-2)[Gal(a1-3)]Gal(b1-4)GlcNAc(b1-2)Man(a1-3)[Fuc(a1-2)[Gal(a1-3)]Gal(b1-4)GlcNAc(b1-2)Man(a1-6)]Man(b1-4)GlcNAc(b1-4)GlcNAc
# How it was run: as §1
# [11] = target: Fuc(a1-2)[Gal(a1-3)]Gal(b1-4)[Fuc(a1-3)]GlcNAc
# How it was run: as §1
# [12] = target: Fuc(a1-2)[GalNAc(a1-3)]Gal(b1-3)GalNAc(b1-3)Gal(a1-4)Gal(b1-4)Glc
# How it was run: as §1
# [13] = target: Fuc(a1-2)[GalNAc(a1-3)]Gal(b1-4)GlcNAc(b1-2)Man
# How it was run: as §1
# [14] = target: Fuc(a1-2)[GalNAc(a1-3)]Gal(b1-4)GlcNAc(b1-3)Gal(b1-4)GlcNAc
# How it was run: as §1
# Fuc(a1-4)GlcNAc = target: Fuc(a1-4)GlcNAc
# How it was run: as §1
# Fuc(b1-3)GlcNAc = target: Fuc(b1-3)GlcNAc
# How it was run: as §1
# [15] = target: Gal(a1-3)Gal(b1-3)GlcNAc(b1-6)GalNAc
# How it was run: as §1
# Gal(a1-3)Gal(b1-4)Glc = target: Gal(a1-3)Gal(b1-4)Glc
# How it was run: as §1
# Gal(a1-3)Gal(b1-4)GlcNAc = target: Gal(a1-3)Gal(b1-4)GlcNAc
# How it was run: as §1
# [16] = target: Gal(a1-3)Gal(b1-4)[Fuc(a1-3)]GlcNAc
# How it was run: as §1
# [17] = target: Gal(a1-4)Gal(b1-4)GlcNAc(b1-2)Man(a1-3)[Gal(a1-4)Gal(b1-4)GlcNAc(b1-2)Man(a1-6)]Man(b1-4)GlcNAc(b1-4)GlcNAc
# How it was run: as §1
# [18] = target: Gal(b1-3)[Neu5Ac(b2-6)]GalNAc
# How it was run: as §1
# Gal(b1-4)Gal = target: Gal(b1-4)Gal
# How it was run: as §1
# [19] = target: Gal(b1-4)GlcNAc(b1-2)Man(a1-3)Man(b1-4)GlcNAc(b1-4)GlcNAc
# How it was run: as §1
# [20] = target: Gal(b1-4)GlcNAc(b1-3)Gal(b1-4)GlcNAc(b1-3)Gal(b1-4)GlcNAc(b1-3)Gal(b1-4)GlcNAc(b1-3)Gal(b1-4)GlcNAc(b1-2)Man(a1-3)[Gal(b1-4)GlcNAc(b1-3)Gal(b1-4)GlcNAc(b1-3)Gal(b1-4)GlcNAc(b1-3)Gal(b1-4)GlcNAc(b1-3)Gal(b1-4)GlcNAc(b1-2)Man(a1-6)]Man(b1-4)GlcNAc(b1-4)[Fuc(a1-6)]GlcNAc
# How it was run: as §1
# [21] = target: Gal(b1-4)GlcNAc(b1-3)[GlcNAc(b1-6)]Gal(b1-4)GlcNAc
# How it was run: as §1
# [22] = target: Gal(b1-4)GlcNAc(b1-6)GalNAc
# How it was run: as §1
# GalNAc(b1-3)Gal = target: GalNAc(b1-3)Gal
# How it was run: as §1
# GalNAc(b1-6)GalNAc = target: GalNAc(b1-6)GalNAc
# How it was run: as §1
# Glc(a1-6)Glc(a1-6)Glc = target: Glc(a1-6)Glc(a1-6)Glc
# How it was run: as §1
# [23] = target: GlcNAc(a1-4)Gal(b1-4)GalNAc
# How it was run: as §1
# [24] = target: GlcNAc(b1-3)Gal(b1-4)GlcNAc(b1-2)Man(a1-3)[GlcNAc(b1-3)Gal(b1-4)GlcNAc(b1-2)Man(a1-6)]Man(b1-4)GlcNAc(b1-4)GlcNAc
# How it was run: as §1
# [25] = target: GlcNAc(b1-4)Gal(b1-4)GlcNAc
# How it was run: as §1
# [26] = target: GlcNAc(b1-4)GlcNAc(b1-4)GlcNAc
# How it was run: as §1
# Kdn(a2-3)Gal(b1-4)GlcNAc = target: Kdn(a2-3)Gal(b1-4)GlcNAc
# How it was run: as §1
# [27] = target: Man(a1-3)[Man(a1-6)]Man(a1-6)[Man(a1-3)]Man
# How it was run: as §1
# [28] = target: Neu5Ac(a2-3)Gal(b1-3)GalNAc(b1-3)Gal(a1-4)Gal(b1-4)Glc
# How it was run: as §1
# [29] = target: Neu5Ac(a2-3)Gal(b1-3)GlcNAc6S
# How it was run: as §1
# [30] = target: Neu5Ac(a2-3)Gal(b1-3)[Neu5Ac(a2-6)]GalNAc
# How it was run: as §1
# [31] = target: Neu5Ac(a2-3)Gal(b1-4)GlcNAc(b1-2)Man(a1-3)[GlcNAc(b1-4)][Neu5Ac(a2-3)Gal(b1-4)GlcNAc(b1-2)Man(a1-6)]Man(b1-4)GlcNAc(b1-4)GlcNAc
# How it was run: as §1
# [32] = target: Neu5Ac(a2-3)Gal(b1-4)GlcNAc(b1-3)Gal(b1-4)GlcNAc
# How it was run: as §1
# [33] = target: Neu5Ac(a2-3)Gal(b1-4)GlcNAc(b1-6)[Gal(b1-3)]GalNAc
# How it was run: as §1
# [34] = target: Neu5Ac(a2-3)Gal(b1-4)GlcNAc(b1-6)[Neu5Ac(a2-3)Gal(b1-3)]GalNAc
# How it was run: as §1
# [35] = target: Neu5Ac(a2-3)[GalNAc(b1-4)]Gal(b1-4)Glc
# How it was run: as §1
# [36] = target: Neu5Ac(a2-3)[Neu5Ac(a2-6)]GalNAc
# How it was run: as §1
# [37] = target: Neu5Ac(a2-6)Gal(b1-4)GlcNAc(b1-2)[Neu5Ac(a2-6)Gal(b1-4)GlcNAc(b1-4)]Man(a1-3)[GlcNAc(b1-4)][Neu5Ac(a2-6)Gal(b1-4)GlcNAc(b1-4)Man(a1-6)]Man(b1-4)GlcNAc(b1-4)GlcNAc
# How it was run: as §1
# [38] = target: Neu5Ac(a2-6)Gal(b1-4)GlcNAc(b1-6)GalNAc
# How it was run: as §1
# [39] = target: Neu5Gc(a2-8)Neu5Ac(a2-3)Gal(b1-4)GlcNAc
# How it was run: as §1
binder,measurement,setting,value
B1,glycan array binding signal (z-score),[1],-0.183
same,glycan array binding signal (z-score),[2],5.25
same,glycan array binding signal (z-score),[3],3.55
same,glycan array binding signal (z-score),[4],0.621
same,glycan array binding signal (z-score),[5],3.58
same,glycan array binding signal (z-score),[6],5.21
same,glycan array binding signal (z-score),[7],4.43
same,glycan array binding signal (z-score),[8],3.43
same,glycan array binding signal (z-score),[9],3.83
same,glycan array binding signal (z-score),[10],3.78
same,glycan array binding signal (z-score),[11],5.59
same,glycan array binding signal (z-score),[12],-0.33
same,glycan array binding signal (z-score),[13],3.66
same,glycan array binding signal (z-score),[14],11.7
same,glycan array binding signal (z-score),Fuc(a1-4)GlcNAc,0.546
same,glycan array binding signal (z-score),Fuc(b1-3)GlcNAc,-0.329
same,glycan array binding signal (z-score),[15],-0.253
same,glycan array binding signal (z-score),Gal(a1-3)Gal(b1-4)Glc,-0.284
same,glycan array binding signal (z-score),Gal(a1-3)Gal(b1-4)GlcNAc,-0.298
same,glycan array binding signal (z-score),[16],-0.21
same,glycan array binding signal (z-score),[17],-0.137
same,glycan array binding signal (z-score),[18],-0.298
same,glycan array binding signal (z-score),Gal(b1-4)Gal,-0.25
same,glycan array binding signal (z-score),[19],-0.227
same,glycan array binding signal (z-score),[20],-0.211
same,glycan array binding signal (z-score),[21],-0.329
same,glycan array binding signal (z-score),[22],-0.243
same,glycan array binding signal (z-score),GalNAc(b1-3)Gal,-0.24
same,glycan array binding signal (z-score),GalNAc(b1-6)GalNAc,-0.216
same,glycan array binding signal (z-score),Glc(a1-6)Glc(a1-6)Glc,-0.299
same,glycan array binding signal (z-score),[23],-0.301
same,glycan array binding signal (z-score),[24],-0.212
same,glycan array binding signal (z-score),[25],-0.134
same,glycan array binding signal (z-score),[26],-0.336
same,glycan array binding signal (z-score),Kdn(a2-3)Gal(b1-4)GlcNAc,-0.224
same,glycan array binding signal (z-score),[27],-0.093
same,glycan array binding signal (z-score),[28],-0.254
same,glycan array binding signal (z-score),[29],-0.277
same,glycan array binding signal (z-score),[30],-0.203
same,glycan array binding signal (z-score),[31],-0.251
same,glycan array binding signal (z-score),[32],-0.256
same,glycan array binding signal (z-score),[33],-0.144
same,glycan array binding signal (z-score),[34],-0.34
same,glycan array binding signal (z-score),[35],-0.324
same,glycan array binding signal (z-score),[36],-0.281
same,glycan array binding signal (z-score),[37],-0.267
same,glycan array binding signal (z-score),[38],-0.292
same,glycan array binding signal (z-score),[39],-0.285
